# SW480 rereplic: A quantitative high throughput screen for small molecules that induce DNA re-replication in SW480 colon adenocarcinoma cells. 340,000 tested, 1.8% active. Potency, µM (series often up to 46.1 µM), without a hit: top-dose re-replication activation, hits mostly activators. AID 624297, 2012. SW480 DNA re-replication, Hoechst DNA content imaging, 48 h; also: % of control where 0% means no effect; nearly all actives have a fitted effect of over 55% in size
#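 DNA re-replication was detected as more nuclei of elevated Hoechst intensity after 48 hr exposure to compound (23 nL pinned per well of 250 cells).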
# KB-3-1 tox: qHTS assay for MDR1-selective chemotherapeutics: Primary screen using the parental adenocarcinoma cell KB-3-1 | KB-3-1 viability, CellTiter-Glo ATP luminescence, 72 h | Potency, µM (titrated, usually from 46.1 µM), hits mostly cytotoxic | 400,000 tested, 1.4% active; also: % is scaled to controls: 0 for no effect and ±100 for the full control effect; nearly all actives have a fitted effect of over 60% in size
#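 Cytotoxicity in the drug-sensitive parental line KB-3-1 was scored as loss of CellTiter-Glo luminescence following 72 h incubation with compound. Values come from curve fitting of normalized concentration-response data.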
# KB-V1 cytotox: qHTS assay for MDR1-selective chemotherapeutics: Primary screen using the drug-selected MDR subline cells KB-V1; KB-V1 MDR cells viability, CellTiter-Glo, 72 h; Potency, µM (series often up to 46.1 µM), hits mostly cytotoxic; 400,000 tested, 3.4% active; AID 1347076, 2019; also: % is scaled to controls: 0 for no effect and ±100 for the full control effect; nearly all actives have a fitted effect of over 60% in size
#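 Cytotoxicity via CellTiter-Glo luminescence after 72 h compound exposure at 37 degrees C. Cells: drug-selected KB-V1 line, DMEM phenol-red free plus 10% FBS. Compounds tested at multiple concentrations; normalized data fitted to concentration-effect curves.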
# MCF10A rerep: A quantitative high throughput screen for small molecules that induce DNA re-replication in MCF 10a normal breast cells; MCF 10A DNA re-replication, Hoechst nuclear intensity, 48 h; Potency, µM (doses to about 46.1 µM), for inactives: at the highest dose activity, positive = re-replication, usual class: activators; 350,000 tested, 2.9% active; AID 624296, 2012; also: % of control where 0% means no effect; nearly all actives have a fitted effect of over 50% in size
# HT1080 IDH1KD tx: qHTS for induction of synthetic lethality in tumor cells producing 2HG: qHTS for the HT-1080-IDH1KD cell line; HT-1080 IDH1 knockdown viability, ATP luminescence, 48 h; Potency, µM (series often up to 46.1 µM), without a hit: top-dose activity, negative = toxicity, actives largely listed as cytotoxic; 360,000 tested, 2% active;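 also: 0% = DMSO wells and -100% = cell-free medium wells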
#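 CellTiter-Glo luminescence after 48 h compound exposure at 37 degrees C of IDH1-knockdown HT-1080 cells in 5% FBS RPMI. %Activity scaled between DMSO wells and cell-free media wells, with curves fitted and assigned curve classes.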
# HT1080NT lethal: qHTS for induction of synthetic lethality in tumor cells producing 2HG: qHTS for the HT-1080-NT fibrosarcoma cell line; HT-1080-NT fibrosarcoma viability, CellTiter-Glo ATP luminescence, 48 h; 360,000 tested, 1.6% active; Potency, µM (titrated, usually from 46.1 µM), inactives show at the highest dose activity, negative = less viability, usual class: cytotoxic;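 also: NT is the 2HG producing partner of a matched IDH1 knockdown line; 0% = DMSO-treated cells and -100% = media-only wells without cells; nearly all actives have a fitted effect of over 55% in size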
#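 Viability of the 2HG-overproducing fibrosarcoma line after 48 hours of compound exposure at 37 degrees C was determined by luminescence with CellTiter-Glo, and concentration-effect curves were then fitted and categorized.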
# The depositor's hits bear a star; i = inactive; u = inconclusive; x = no result shown; [ ] = remark or other dose. In the library only some 7.9% were active in any assay of this set; here they are far more common. Calls follow the shape of the dose curve; as a rule, active = well fitted curve in the direction sought with a large enough effect; inconclusive = small, poorly fitted or top-dose-only effect, or another doubt; inactive = no such curve, though single readings can be large; an effect the other way counts as inactive or inconclusive. Potency is read from the fitted curve at half-maximal effect.
SMILES,SW480 rereplic,KB-3-1 tox,KB-V1 cytotox,MCF10A rerep,HT1080 IDH1KD tx,HT1080NT lethal
Cn1nccc1C(=O)Nn1cnnc1,-3%,i,i,5%,20%,25%
CCN(CC)C(=O)Oc1cc(=O)n2c3c(cccc13)CCC2,-5%,i,16µM*,1%,-3%,-4%
CC(=O)c1ccc(NC(=O)CCc2nnc3ccc(N4CCC5(CC4)OCCO5)nn23)cc1,15%,i,i,2%,-7%,1%
Cc1[nH]c(C)c(S(=O)(=O)NCc2ccc(OC(C)C)cc2)c1C(=O)N1CCCC1,0%,i,i,4%,1%,-3%
COc1cccc(-n2nnnc2SCC(=O)NC2CCCCC2)c1,2%,i,i,9%,7%,0%
CC(=O)Nc1ccc(S(=O)(=O)N2CCN(CCc3ccccc3)CC2)cc1,2%,i,i,2%,-5%,-15%
CCOC(=O)C(CC)(CC)C(=O)/C=C/c1ccc(Br)cc1,u,21µM*,18µM*,u,u,u
C#CC[N+](C)(C)CCCCCCCCCC,21µM*,3.7µM*,i,u,12µM*,u
Cc1cc(NCC2CCCCC2)nc2ccccc12,14%,i,9.2µM*,26µM*,7.3µM*,u
CN(C)c1ccc(/C=N/NC(=O)c2cc(-c3ccc4c(c3)OCO4)n[nH]2)cc1,u,u,u,5.8µM*,u,5.8µM*
CSc1ccc(Cn2c(C)c(C(=O)NCc3cccc(Cl)c3)sc2=O)cc1,x,i,9.2µM*,x,u,-17%
Cc1ccc2c(c1)C(c1ccccc1)N(C(=O)c1ccc(S(=O)(=O)N3CCCCC3)cc1)CC(=O)N2 (configuration not stated),x,u,i,x,x,x
CC(C)c1ccc(NC(=O)[C@@H]2CCC(=O)N2C2OC(=O)c3ccccc32)cc1 (some centres not stated),-20%,i,i,-5%,6%,1%
O=C(NCc1cccs1)C1CC(c2ccc(Cl)cc2)=NO1 (configuration not stated),u,u,u,9.2µM*,u,-22%
CCc1ccc(OCC(=O)NC(NC(=S)Nc2ccccc2OC)C(Cl)(Cl)Cl)cc1 (configuration not stated),-3%,u,u,u,-14%,-10%
COc1ccc(CC2=C(O)c3ccccc3C(=O)C2=O)cc1,1%,i,i,14%,u,u
CCOc1ccc(-c2c(C#N)c(N)nc3sc(C(=O)c4ccccc4)c(N)c23)cc1,10%,i,i,1%,-1%,-5%
NC(=O)c1ccccc1NC(=O)CSc1nc2ccccc2c(=O)[nH]1,-7%,x,x,-11%,u,13µM*
CN(C)S(=O)(=O)c1ccc(NC(=O)/C=C/c2ccccc2Cl)cc1,16%,i,15µM*,u,-27%,-12%
O=C(NCCc1ccccc1)c1ccnc(/C=N/O)c1,2%,i,i,3%,5%,-6%
Cc1n(Cc2ccccc2)c2ccccc2[n+]1Cc1ccccc1,1%,6.5µM*,i,16%,u,-16%
O=C(CNC(=O)C(c1ccccc1)c1ccccc1)N/N=C\c1cccc(O)c1,-3%,i,i,-1%,-2%,-6%
O=S(=O)(Nc1cc(Sc2cccc3cccnc23)c(O)c2ccccc12)c1ccccc1,8.2µM*,x,x,23µM*,x,x
CCOc1ccccc1/C=N/Nc1nc2c(N)ncnc2n1[C@H]1O[C@@H](CO)[C@H](O)[C@@H]1O,8.2µM*,i,i,6%,-1%,1%
NC(=O)c1ccccc1NC(=O)c1ccc(-c2ccc(Br)cc2)o1,x,i,i,x,x,x
SMILES,SW480 rereplic,KB-3-1 tox,KB-V1 cytotox,MCF10A rerep,HT1080 IDH1KD tx,HT1080NT lethal
Cc1cccc(N2C(=O)CC(SC(=Nc3ccccc3)Nc3ccccc3)C2=O)c1 (configuration not stated),3%,u,18µM*,23%,-23%,-17%
CCCCOP(=O)(OCCCC)C1(NS(=O)(=O)c2ccccc2)C=CC(=O)c2ccccc21 (configuration not stated),u,u,u,u,23µM*,21µM*
CCn1c(SCC(=O)N2CCN(c3cccc(Cl)c3)CC2)nc2ccccc2c1=O,-3%,i,9.2µM*,u,-11%,-5%
CC(=O)N1N=C(c2ccccc2)CC1c1ccc(F)cc1 (configuration not stated),-3%,i,i,-14%,6%,-3%
CCOC(=O)c1ccc(COC(=O)c2ccc3c(c2)-c2ccccc2C3=O)cc1,-4%,i,15µM*,-3%,9%,7%
O=C(Nc1ccc(C(F)(F)F)cc1Cl)c1ccc(Cn2cc(Br)cn2)o1,-2%,i,i,13µM*,u,-4%
CCCCCCCCNCCS(=O)(=O)NN1CCOCC1,-1%,i,i,-4%,-1%,-1%
CCCCSc1cc(=O)[nH]c(N)n1,-6%,i,i,-2%,-4%,2%
COc1cccc(C2=NOC(C(=O)Nc3cc(C)nn3-c3ccccc3)C2)c1OC (configuration not stated),16%,u,u,3%,-28%,u
